Assay results: the supplement of paper PMC8728848
Only a selection was taken, and the strongest signals are over-represented in it overall.

What was measured:
Experiment in all cases: glycan array binding signal (z-score within array); higher = stronger binding
Details in all cases: glycan notation: IUPAC condensed, linker removed
[1] = target: Fuc(a1-2)Gal(b1-3)GalNAc(a1-3)[Fuc(a1-2)]Gal(b1-4)GlcNAc
In short: (§1)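 Glycan array data were curated from 3228 arrays in the Consortium for Functional Glycomics database and kept only where the protein sequence was available. Glycan names were converted to IUPAC-condensed notation, and columns mapping to the same glycan were averaged. The binding signal is a within-array Z-score, averaged across arrays of the same protein sequence at different concentrations or buffers and across linkers. Negative Z-scores can be read as non-binding.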

[2] = target: Fuc(a1-2)Gal(b1-4)GlcNAc(b1-3)Gal(b1-4)GlcNAc(b1-2)Man(a1-3)[Fuc(a1-2)Gal(b1-4)GlcNAc(b1-3)Gal(b1-4)GlcNAc(b1-2)Man(a1-6)]Man(b1-4)GlcNAc(b1-4)GlcNAc
In short: as §1

[3] = target: Fuc(a1-2)[Gal(a1-3)]Gal(b1-4)[Fuc(a1-3)]GlcNAc(b1-3)GalNAc
In short: as §1

[4] = target: Fuc(a1-2)[GalNAc(a1-3)]Gal(b1-3)GalNAc(a1-3)[Fuc(a1-2)]Gal(b1-4)GlcNAc
In short: as §1

[5] = target: Fuc(a1-2)[GalNAc(a1-3)]Gal(b1-4)GlcNAc(b1-2)Man(a1-3)[Fuc(a1-2)[GalNAc(a1-3)]Gal(b1-4)GlcNAc(b1-2)Man(a1-6)]Man(b1-4)GlcNAc(b1-4)GlcNAc
In short: as §1

[6] = target: Fuc(a1-2)[GalNAc(a1-3)]Gal(b1-4)[Fuc(a1-3)]GlcNAc(b1-3)GalNAc
In short: as §1

[7] = target: Fuc(a1-3)[Gal(b1-4)]Glc6S
In short: as §1

[8] = target: Fuc(a1-3)[Gal(b1-4)]GlcNAc
In short: as §1

[9] = target: Gal(a1-3)Gal(b1-3)[Fuc(a1-4)]GlcNAc(b1-2)Man(a1-3)[Gal(a1-3)Gal(b1-3)[Fuc(a1-4)]GlcNAc(b1-2)Man(a1-6)]Man(b1-4)GlcNAc(b1-4)GlcNAc
In short: as §1

[10] = target: Gal(a1-3)Gal(b1-4)[Fuc(a1-3)]GlcNAc(b1-2)Man(a1-3)[Gal(a1-3)Gal(b1-4)[Fuc(a1-3)]GlcNAc(b1-2)Man(a1-6)]Man(b1-4)GlcNAc(b1-4)GlcNAc
In short: as §1

[11] = target: Gal(b1-3)GalNAc(b1-3)Gal(a1-4)Gal(b1-4)Glc
In short: as §1

[12] = target: Gal(b1-3)GalNAc(b1-4)[Neu5Ac(a2-3)]Gal(b1-4)Glc
In short: as §1

[13] = target: Gal(b1-3)GlcNAc(b1-2)Man(a1-3)[Gal(b1-3)GlcNAc(b1-2)Man(a1-6)]Man(b1-4)GlcNAc(b1-4)GlcNAc
In short: as §1

[14] = target: Gal(b1-3)GlcNAc(b1-3)Gal(b1-4)GlcNAc(b1-6)[Gal(b1-3)GlcNAc(b1-3)]Gal(b1-4)Glc
In short: as §1

[15] = target: Gal(b1-3)GlcNAc6S
In short: as §1

[16] = target: Gal(b1-3)[Fuc(a1-4)]GlcNAc(b1-6)GalNAc
In short: as §1

[17] = target: Gal(b1-3)[GlcNAc(b1-6)]GalNAc
In short: as §1

[18] = target: Gal(b1-3)[Neu5Ac(a2-6)]GlcNAc(b1-4)Gal(b1-4)Glc
In short: as §1

[19] = target: Gal(b1-4)GlcNAc(b1-2)Man(a1-3)[Man(a1-6)]Man(b1-4)GlcNAc(b1-4)GlcNAc
In short: as §1

[20] = target: Gal(b1-4)GlcNAc(b1-2)[Gal(b1-4)GlcNAc(b1-6)]Man(a1-6)[Gal(b1-4)GlcNAc(b1-2)Man(a1-3)]Man(b1-4)GlcNAc(b1-4)[Fuc(a1-6)]GlcNAc
In short: as §1

[21] = target: Gal(b1-4)GlcNAc(b1-3)Gal(b1-3)GalNAc
In short: as §1

[22] = target: Gal(b1-4)GlcNAc(b1-3)Gal(b1-4)GlcNAc(b1-3)Gal(b1-4)GlcNAc(b1-2)Man(a1-3)[Gal(b1-4)GlcNAc(b1-3)Gal(b1-4)GlcNAc(b1-3)Gal(b1-4)GlcNAc(b1-2)Man(a1-6)]Man(b1-4)GlcNAc(b1-4)GlcNAc
In short: as §1

[23] = target: Gal(b1-4)GlcNAc(b1-3)Gal(b1-4)GlcNAc(b1-3)Gal(b1-4)GlcNAc(b1-3)Gal(b1-4)GlcNAc(b1-2)Man(a1-3)[Gal(b1-4)GlcNAc(b1-3)Gal(b1-4)GlcNAc(b1-3)Gal(b1-4)GlcNAc(b1-3)Gal(b1-4)GlcNAc(b1-2)Man(a1-6)]Man(b1-4)GlcNAc(b1-4)[Fuc(a1-6)]GlcNAc
In short: as §1

[24] = target: Gal(b1-4)GlcNAc(b1-3)Gal(b1-4)GlcNAc(b1-3)Gal(b1-4)GlcNAc(b1-3)Gal(b1-4)GlcNAc(b1-3)Gal(b1-4)GlcNAc(b1-2)[Gal(b1-4)GlcNAc(b1-3)Gal(b1-4)GlcNAc(b1-3)Gal(b1-4)GlcNAc(b1-3)Gal(b1-4)GlcNAc(b1-3)Gal(b1-4)GlcNAc(b1-6)]Man(a1-6)[Gal(b1-4)GlcNAc(b1-3)Gal(b1-4)GlcNAc(b1-3)Gal(b1-4)GlcNAc(b1-3)Gal(b1-4)GlcNAc(b1-3)Gal(b1-4)GlcNAc(b1-2)Man(a1-3)]Man(b1-4)GlcNAc(b1-4)[Fuc(a1-6)]GlcNAc
In short: as §1

[25] = target: Gal(b1-4)GlcNAc6P
In short: as §1

[26] = target: Gal(b1-6)Gal
In short: as §1

[27] = target: Gal3S(b1-3)GalNAc
In short: as §1

[28] = target: Gal3S(b1-3)GlcNAc
In short: as §1

[29] = target: Gal6S(b1-4)GlcNAc
In short: as §1

[30] = target: GalNAc(a1-3)GalNAc(b1-3)Gal(a1-4)Gal(b1-4)Glc
In short: as §1

B1: SBD-G4S3-SBD (protein)
chain: MASIPSSASVQLDSYNYDGSTFSGKIYVKNIAYSKKVTVVYADGSDNWNNNGNIIAASFSGPISGSNYEYWTFSASVKGIKEFYIKYEVSGKTYYDNNNSANYQVSTGGGGSGGGGSGGGGSEFASIPSSASVQLDSYNYDGSTFSGKIYVKNIAYSKKVTVVYADGSDNWNNNGNIIAASFSGPISGSNYEYWTFSASVKGIKEFYIKYEVSGKTYYDNNNSANYQVST
glycan array binding signal (z-score) [1]: -0.396
glycan array binding signal (z-score) [2]: -0.362
glycan array binding signal (z-score) [3]: 0.033
glycan array binding signal (z-score) [4]: 1.17
glycan array binding signal (z-score) [5]: 6.16
glycan array binding signal (z-score) [6]: 4.46
glycan array binding signal (z-score) [7]: 2
glycan array binding signal (z-score) [8]: -0.355
glycan array binding signal (z-score) [9]: 7.53
glycan array binding signal (z-score) [10]: 0.036
glycan array binding signal (z-score) [11]: -0.324
glycan array binding signal (z-score) [12]: -0.263
glycan array binding signal (z-score) [13]: 4.15
glycan array binding signal (z-score) [14]: -0.42
glycan array binding signal (z-score) [15]: -0.404
glycan array binding signal (z-score) [16]: 4.38
glycan array binding signal (z-score) [17]: -0.371
glycan array binding signal (z-score) [18]: -0.092
glycan array binding signal (z-score) [19]: -0.387
glycan array binding signal (z-score) [20]: 4.53
glycan array binding signal (z-score) [21]: -0.052
glycan array binding signal (z-score) [22]: 1.38
glycan array binding signal (z-score) [23]: 7.46
glycan array binding signal (z-score) [24]: 8.43
glycan array binding signal (z-score) [25]: -0.348
glycan array binding signal (z-score) [26]: -0.136
glycan array binding signal (z-score) [27]: -0.369
glycan array binding signal (z-score) [28]: -0.406
glycan array binding signal (z-score) [29]: 4.01
glycan array binding signal (z-score) [30]: -0.403
